Consider 40 sequences from the OligoGym collection.
Also: reference of the scale not given here.

The target of one assay is KDELR1. Kind of assay: pooled miR-30 sensor sort-seq; sequence = guide strand. The conditions noted are these: shRNA.
Sequence TAGGACTTTGGTGATATAGAGG came in with a sensor-assay potency score (higher = more potent) of -1.32.

With AGGAACTCCACTCTGAACGTGT, the sensor-assay potency score (higher = more potent) is -0.99.

Turning to TAGAGTGAGATGTAGTTGGTGA, the sensor-assay potency score (higher = more potent) worked out at 0.498.

TTGCTCACCATGAACAGCTGCG showed a sensor-assay potency score (higher = more potent) of -0.0886.

Regarding TCGTAAGTAGCTTTGAACTTGC, the sensor-assay potency score (higher = more potent) was -0.201.

The target of a further assay is KDM2B. Described as above. The conditions noted are these: shRNA.
In the case of TTTGGCATCGTTCCACACGGTC, the sensor-assay potency score (higher = more potent) is -1.07.

On to TAAACTTGCCTTCCTCCTCTTC, for which the sensor-assay potency score (higher = more potent) was -0.422.

TTGGAGATATTGGTCCAGCTGA: the sensor-assay potency score (higher = more potent) was -0.912.

With TTACACTTCGGACACTCCCAGC, the sensor-assay potency score (higher = more potent) was -1.12.

Take TTCTTTGCCAGGTTTGAGCCGC: the sensor-assay potency score (higher = more potent) was -0.547.

Turning to TTCTTTGCCAGGTTTGAGCTGC, the sensor-assay potency score (higher = more potent) was -0.103.

For TTCGAGTGCTCATCCGACCTGC, the sensor-assay potency score (higher = more potent) was 0.201.

TGGTTGAACAGCTTCTCCCTTG registered a sensor-assay potency score (higher = more potent) of -0.428.

TTCTTGGAGATATTGGTCCAGC registered a sensor-assay potency score (higher = more potent) of -0.935.

The sequence TATCTCTCCAGGACATACCAGC yielded a sensor-assay potency score (higher = more potent) of -0.897.

TATCGCTGGCGGTCAATCGGGC gave a sensor-assay potency score (higher = more potent) of -0.118.

As to TTGTCCATCTGACCTGGCCTGT, the sensor-assay potency score (higher = more potent) is -0.884.

In another assay the target is KDR. Described as above. The conditions noted are these: shRNA.
In the case of TTCTTCTACATCACTGAGGGAC, the sensor-assay potency score (higher = more potent) is -0.165.

In turn, TTCTTCTTGGTCATCAGCCCAC came in with a sensor-assay potency score (higher = more potent) of -0.727.

Regarding TTTTGCTTCACAGAAGACCATG, the sensor-assay potency score (higher = more potent) is -1.02.

In turn, TAGCTGATCATGTAGCTGGGAA came in with a sensor-assay potency score (higher = more potent) of -0.114.

Consider TAATAGACTGGTAACTTTCATC, for which the sensor-assay potency score (higher = more potent) is -0.621.

For TTGACTGCTACTGTCCTGCAAG, the sensor-assay potency score (higher = more potent) was -0.615.

For the sequence ATTTTGACTGCTACTGTCCTGC, the sensor-assay potency score (higher = more potent) is 0.0399.

The sequence TAATTTGGTTCTGTCTTCCAAA registered a sensor-assay potency score (higher = more potent) of -0.462.

Sequence TTGCTGTCTTGTCAATTCCAAA gave a sensor-assay potency score (higher = more potent) of -1.68.

As to TGTCTTTTCTTGGTCTTCCTGT, the sensor-assay potency score (higher = more potent) worked out at 0.316.

Consider TTGCACTCCAATCTCTATCAGC, for which the sensor-assay potency score (higher = more potent) is -0.492.

Sequence TAGACTGGTAACTTTCATCATT gave a sensor-assay potency score (higher = more potent) of -0.75.

Another assay has as its target KHDRBS3. The assay is described as above. The conditions noted are these: shRNA.
As to TGGTACTACAACTCCAACTGGC, the sensor-assay potency score (higher = more potent) is -0.54.

Take TTGAACAGTATACAGGACTGGT: the sensor-assay potency score (higher = more potent) was -0.303.

The sequence TTCTATTTCTTGGTTCACCAGG gave a sensor-assay potency score (higher = more potent) of -0.397.

TTCTTCTTGTAAACGCTTCAGA showed a sensor-assay potency score (higher = more potent) of -0.501.

For the sequence TTGAGTTAGTCCACTCTTCTTG, the sensor-assay potency score (higher = more potent) worked out at 0.078.

TAACACTTTCTGTCCCAGCTTC returned a sensor-assay potency score (higher = more potent) of 0.341.

TACTACAACTCCAACTGGCCGG came in with a sensor-assay potency score (higher = more potent) of -0.46.

As for TTGCTGTCCTCGCTGAAGGTGC, the sensor-assay potency score (higher = more potent) is -1.17.

With TAGTCCACTCTTCTTGCCCGTA, the sensor-assay potency score (higher = more potent) was -0.553.

The sequence TAAGTCTCTTGTGTCGGGGGTG had a sensor-assay potency score (higher = more potent) of -0.204.

With TTGTGTCTTGAGTTAGTCCACT, the sensor-assay potency score (higher = more potent) was -0.733.
